# Sfp inh: blocks B. subtilis Sfp PPTase activity | Potency, µM, inactives show largest response in the series, negative = inhibition, actives largely listed as inhibitors | Q9F4F7 | 310,000 compounds, 3.5% hits | Biochemical Sfp PPTase activity, qHTS;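 further: the enzyme is Sfp with the accession as filed and its product quenches rhodamine fluorescence; potency means the concentration at half of the fitted maximal effect; 0% = enzyme reaction without inhibitor and -100% = no enzyme wells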
#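 Buffer: 50 mM Hepes-Na pH 7.6, 10 mM MgCl2, 0.01% Nonidet P-40, 0.01% BSA. Enzyme 15 nM, pre-exposed to compound 15 min; substrates then added and fluorescence change tracked over 30 min.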
# Tau fibril FP: inhibitors of human tau fibril formation; K18 P301L tau heparin fibrillization, Alexa594 FP, 6 h; P10636; Potency, µM (doses to about 57.7 µM), for inactives: at the highest dose activity, negative = inhibition, hits mostly inhibitors; AID 1468; 280,000 compounds, 0.39% hits; further: potency means the concentration at half of the fitted maximal effect; nearly all actives have a fitted effect of over 55% in size
# Target sequence (P10636 561-689 P618L limits assumed): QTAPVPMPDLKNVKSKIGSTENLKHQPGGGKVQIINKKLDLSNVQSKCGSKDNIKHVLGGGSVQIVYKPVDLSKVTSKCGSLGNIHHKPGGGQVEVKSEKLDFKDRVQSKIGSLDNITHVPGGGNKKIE
#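 Read-out: fluorescence polarization of Alexa 594-labeled tau (0.24 uM), 555 nm excitation, 632 nm emission. Mixtures held 15 uM unlabeled K18 P301L, compound and 20 uM heparin, pH 7 acetate buffer, incubated 6 hr at 37 C.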
# FBPA coupling cs: coupling enzyme interference in Giardia aldolase counter-screen. 290,000 compounds, 0.67% hits. coupling enzyme system counterscreen, AmpLite Red fluorescence. activity change, negative = inhibition, % at 58.2 µM, hits read low. AID 2472; in the data active means activity change below about -30%
#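 Fluorescence at 525 nm excitation and 598 nm emission measured inhibition of the coupled detection system without aldolase. Compounds (at 57.5 uM final) were preincubated 10 min at room temperature with coupling enzyme reagent before a 20 min substrate/AmpLite Red step.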
# Tau ThT inhib: tau fibrillization inhibition (ThT binding). P10636. recombinant tau K18 P301L, heparin-induced fibrillization, ThT fluorescence. Potency, µM (top dose mostly 57.4 µM), inactives show at the highest dose activity, negative = inhibition, hits mostly inhibitors. 270,000 compounds, 2.1% hits; further: potency means the concentration at half of the fitted maximal effect; nearly all actives have a fitted effect of over 55% in size
#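 Tau K18 P301L fragment (15 uM unlabeled plus 0.24 uM Alexa 594-labeled) in 100 mM sodium acetate pH 7 with compound, fibrillization induced by 20 uM heparin for 6 hr at 37 C. Thioflavin T (30 uM) added, fluorescence read after 1 hr (ex 450, em 510 nm).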
# Tau fluor counter: counter-screen for tau fibril formation inhibitors. tau K18 P301L (four-repeat tau fragment) Alexa594 fluorescence, heparin fibrillization. Potency, µM (titrated, usually from 57.7 µM), for inactives: at the highest dose activity change, negative = decrease. 280,000 compounds, 0.93% hits; further: potency means the concentration at half of the fitted maximal effect; nearly all actives have a fitted effect of over 55% in size
#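 Human K18 P301L tau (15 uM unlabeled plus 0.24 uM Alexa 594-labeled, final) in 100 mM sodium acetate pH 7 was mixed with compound and 20 uM heparin and incubated 6 hr at 37 C.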
# The depositor's hits bear a star; ? = inconclusive; / = not tested or not shown; ! = a repeat was not active; [ ] = another dose, or the depositor's remark. Most compounds without a hit are left out; they make up all but 5.2% or so of the library. Unless noted, the call rests on the fitted dose curve; in most records, active means well fitted curve in the direction sought with a large enough effect; inconclusive means small, poorly fitted or top-dose-only effect, or another doubt; inactive means no such curve, though single readings can be large; an effect the other way counts as inactive or inconclusive. Unless noted, on the % scale 0 is the no-effect control and ±100 the full control effect.
SMILES,Sfp inh,Tau fibril FP,FBPA coupling cs,Tau ThT inhib,Tau fluor counter
Cn1c(=O)[nH]c(=O)c2c1nc(N/N=C/C(Br)=C/c1ccccc1)n2CCO,56µM*,-12%,1,/,?
CCOc1ccc(C2C(C(=O)C3CC3)N3C=C(C#N)C=CC3C2(C#N)C#N)cc1 (stereo unspecified),?,?,-9,16µM*,-24%
O=C(OCCN1CCCCC1)c1ccc(Cl)cc1,89µM*,-9%,0,-9%,-8%
COc1ccc2[nH]c(=O)c3c(c2c1)OC(C)(C)C=C3,-20%,-6%,-19,-10%,-18%
CC1(C)CC(=O)C2=C(C1)NC(SCC(=O)Nc1ccccc1)=C(C#N)C21CCCCC1,-31%,?,-3,6%,?
CCN(c1ccccc1)S(=O)(=O)c1ccc(Cl)c(NC(=O)CN(C)C2CCN(C)CC2)c1,79µM*,/,-1,/,/
COc1cc(CN(C(=O)c2cccc(C)c2)c2ccccn2)cc(OC)c1OC,/,3%,/,0%,-2%
CC(C)(C)NC(=O)C(c1ccncc1)N(Cc1cccs1)C(=O)c1csnn1 (stereo unspecified),-9%,-2%,1,-12%,-13%
C(=N\N=C\c1ccccn1)/c1ccccn1,-7%,/,-2,/,/
Cc1ccc(-c2ccc(C(=O)O)[nH]2)cc1,-2%,-1%,9,-9%,-3%
Cc1ccc(O)c(C(CC(=O)NCC2(c3ccccc3)CCCC2)c2ccccc2)c1 (stereo unspecified),/,-7%,/,-14%,?
CCCSc1nnc2c(n1)OC(c1sccc1C)Nc1ccccc1-2 (stereo unspecified),/,0%,/,-5%,-5%
c1ccc(C[n+]2csc3ccccc32)cc1,18µM*,-14%,-4,?,-21%
CC(C)(C)c1ccc(S(=O)(=O)N2CCN(CCC#N)CC2)cc1,18%,-9%,2,-4%,-7%
CC1=CC(=O)C=C(C)C1=NOS(=O)(=O)c1ccccc1,-5%,?,-87*,14µM*,?
CC(C)c1nnc2n1N=C(c1ccc(Cl)cc1)CS2,-4%,/,0,/,/
C=CCn1c(SCC(=O)c2ccc(CNC(C)=O)o2)nc2scc(C3CC3)c2c1=O,45µM*,-6%,0,?,-26%
Cc1ccccc1OCCNc1cc(N2CC(C)NC(C)C2)ccc1[N+](=O)[O-] (stereo unspecified),-16%,?,-1,18µM*,?
COc1ccc(-n2c(=O)c3ccccc3n(Cc3ccc(F)cc3Cl)c2=O)cc1OC,/,-5%,/,-1%,-3%
Cc1ccc(C)c(Cn2nnc(C(=O)NCc3ccccc3)c2N)c1,/,-5%,/,1%,-11%
Cc1ccccc1N1CC(c2nc3ccccc3n2Cc2ccc(Br)cc2)CC1=O (stereo unspecified),/,0%,/,-8%,-7%
CCN(CC)c1ccc(/C=N/NC(=O)c2ccc(O)cc2)cc1,-4%,16%,1,3.2µM*,?
O=C(O)c1cccc(Cn2c(Cl)c(/C=N/Nc3ccccc3)sc2=O)c1,8.9µM*,?,16,18µM*,?
COCCN1Cc2cc3cc(C)ccc3nc2SC1=Nc1ccc(OC)cc1,20µM*,11%,-6,?,?
CCN(CC)CCCNC1=C(Cl)C(=O)c2ccccc2C1=O,-3%,-8%,-13,?,-25%
SMILES,Sfp inh,Tau fibril FP,FBPA coupling cs,Tau ThT inhib,Tau fluor counter
Cc1nc(NC(=O)CCc2ccccc2)sc1C,40µM*,/,-3,/,/
Cc1ccc(NC(=O)CN2C(=O)S/C(=C/c3ccc(O)c([N+](=O)[O-])c3)C2=O)cc1C,?,?,7,7.9µM*,?
CCCn1c2ccccc2c2cnn(CC(=O)N(CCCOC)Cc3ccco3)c(=O)c21,/,8%,/,-7%,1%
COc1cccc(C2CC(=O)Nc3c2c(=O)n(C)c2ncnn32)c1OC (stereo unspecified),/,-1%,/,-7%,-9%
Cc1ccc(NC(=O)CCN2CCN(C/C=C/c3ccccc3)CC2)cc1C,89µM*,-8%,-2,-8%,-14%
Cc1ccc(C)c(N2CCN(C(=O)c3cc(S(=O)(=O)N4CCCCC4)cn3C)CC2)c1,/,-10%,/,-14%,-9%
CCCC[C@@H]1CCCO[C@@](C(=O)NCCN2CCOCC2)(C(F)(F)F)C1,14%,/,3,/,/
CCc1nn2c(=O)cc(COC(=O)c3ccccc3NC(=O)COc3ccccc3C)nc2s1,/,-16%,/,-10%,-10%
CCn1c(C(=O)N2CCCC(C(=O)NCCCOC)C2)cc2sccc21 (stereo unspecified),/,0%,/,3%,-1%
Cc1ccc(C)n1-c1ccccc1N,-2%,-12%,-56*,-24%,-18%
COc1ccc(/C(=N/OC(C)=O)c2nccc3cc(OC)c(OC)cc23)cc1OC,-6%,1%,-32*,/,9%
Clc1ccccc1-c1nnc2sc(-c3ccncc3)nn12,-5%,-4%,5,-14%,-11%
C=C1C=CS(=O)(=O)N(C(C)C(=O)OC)C1 (stereo unspecified),-10%,/,0,/,/
O=C(/C=C/c1cccnc1)c1ccccc1O,45µM*,5%,1,-15%,3%
COc1cccc(-c2nc(SCC(=O)NCC3CCCO3)c(-c3ccc(C)cc3)[nH]2)c1 (stereo unspecified),/,13%,/,-9%,?
COC(=O)c1cccc(NC(=S)Nc2ccc(Cl)c(Cl)c2)c1,3%,?,1,5%,20µM*[quencher]
O=C(NCCO)Nc1ccc2nc(-c3ccco3)c(-c3ccco3)nc2c1,18µM*,6%,-36*,5%,9%
COC(=O)CSC1=C(C#N)C(c2ccc(C)cc2)C2=C(CCCC2=O)N1 (stereo unspecified),56µM*,-12%,3,-9%,-13%
CCCCC1C(=O)N(c2ccccc2)N(c2ccc(O)cc2)C1=O (stereo unspecified),-22%,?,-3,16µM*,-25%
CCCCC[C@H](O)/C=C/[C@@H]1[C@@H](C/C=C\CCCC(=O)O)[C@@H](O)C[C@@H]1O,23%,-5%,-4,-11%,-6%
O=[N+]([O-])c1ccc2c(c1)ncn2-c1ccccc1,-6%,-5%,-6,-12%,-15%
CCOC(=O)[C@]1(C(NC(=O)OC)c2cccc(F)c2)CCCC1=O (stereo partly specified),12%,-6%[11.6 µM],-1,-8%[11.5 µM],-5%[11.6 µM]
CCOc1ccc2nc3c(cc2c1)CN(CCCO)C(=NCCOC)S3,-26%,-1%,-16,?,-21%
C=CCn1c(Sc2ncc([N+](=O)[O-])s2)n[nH]c1=O,10µM*,?,-7,?,?
COc1cc(NS(=O)(=O)c2ccc(Nc3nc(-c4ccccc4)cs3)cc2)nc(OC)n1,-7%,?,5,?,13µM*[quencher]
Cc1ccc(/C=C/C(=O)c2ccccc2O)cc1,-17%,12%,-1,?,-20%

# Screening data: PubChem, National Center for Advancing Translational Sciences (NCATS)
